# Measured values from PubChem BioAssay (NCATS).
# Values joined by “and” are separate entries in the source; they are usually repeats but may differ in a detail not shown here. Equal entries are not always repeated. Inconclusive results are not listed. Entries that show only a call come without a potency. More than one record can exist for a structure, and the calls need not agree. Active and inactive are the calls of the source. Unless noted, the call rests on the fitted dose curve; in most records, active means well fitted curve in the direction sought with a large enough effect; inconclusive means small, poorly fitted or top-dose-only effect, or another doubt; inactive means no such curve, though single readings can be large; an effect the other way counts as inactive or inconclusive. Square brackets hold non-standard residues; d marks the D form. Peptide text beside a SMILES is read from it. pGlu = O=C1CC[C@@H](C(=O)O)N1
# Columns and labels:
# [1] = target: Glutathione peroxidase 1 (Homo sapiens) (UniProt P07203); test: Primary qHTS Assay for Inhibitors of Recombinant Selenoprotein Glutathione Peroxidase 1 (GPX1) (AID 1845191); further: nearly all actives have a fitted effect of over 65% in size
# How it was run: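 GPX1 10 nM, GR 100 nM, GSH 1 mM, NADPH 0.5 mM, CHP 0.5 mM (final). 30-min cpd preincubation, RT. Ex340/Em450 read t=0, t=15 min.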
# [2] = Cell Viability - SK-N-SH (AID 435; calls by dose curve;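 further: potency means the concentration at half of the fitted maximal effect; compound exposure lasted 40 h at 37 °C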); details: SK-N-SH neuroblastoma cell viability qHTS
# How it was run: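 Cells seeded at 1500 per well and incubated 5 hr at 37 °C. Compound added, then 40 hr at 37 °C. CellTiter-Glo added, 20 min at room temperature, luminescence read.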
# [3] = Cellular Toxicity (caspase-3) BJ (AID 658);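 further: cells exposed to compound for 16 hours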
# How it was run: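 Plated BJ cells (1000/well) rested 5 hr, received compound for 16 hr at 37 °C, then Caspase-Glo 3/7 reagent for 1 hr at room temperature before luminescence reading.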
# [4] = Cell Viability - LYMP2-001 (AID 921); further: nearly all actives have a fitted effect of over 70% in size
# How it was run: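 qHTS, 1536-well; lymphoblastoid cells, 24 hr compound, 37 C; ATP by CellTiter-Glo, 30 min RT; luminescence; Hill-fit AC50.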
# [5] = Cell Viability - LYMP2-005 (AID 967); further: potency means the concentration at half of the fitted maximal effect
# How it was run: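 qHTS viability screen in LYMP2-005 cells: 24 h at 37 C with compound, ATP luminescence via CellTiter-Glo, AC50 from Hill curves.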
# [6] = Cell Viability - LYMP2-023 (AID 975);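 further: cells exposed to compound for 24 hours at 37 °C; nearly all actives have a fitted effect of over 55% in size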; further: potency means the concentration at half of the fitted maximal effect
# How it was run: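 CellTiter-Glo luminescence after 30 min at room temperature; decrease in intracellular ATP reflects toxicity. Cells: human lymphoblastoid line, 2500/well, 24 hr compound exposure at 37 C. AC50 fitted to standard Hill equation from concentration-response.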
# [7] = Cell Viability - LYMP2-020 (AID 986); further: nearly all actives have a fitted effect of over 55% in size; further: potency means the concentration at half of the fitted maximal effect
# How it was run: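 qHTS, 2500 cells/well; 5 hr then 24 hr compound exposure, 37 C; CellTiter-Glo luminescence after 30 min RT; ATP decrease taken as cytotoxicity; AC50 via Hill equation; tetraoctylammonium bromide positive control.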
# [8] = target: Bile acid receptor (Homo sapiens) (UniProt Q96RI1); test: qHTS assay for small molecule antagonists of farnesoid X receptor signaling (AID 588526; calls by dose curve)
# How it was run: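 Concentration-response titrations were fitted to the Hill equation for half-maximal inhibition and maximal response, with data normalised to 50 uM chenodeoxycholic acid and DMSO control wells. Cells: FXR-UAS-bla HEK293T, dialyzed FBS.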
# [9] = target: Glucocorticoid receptor (Homo sapiens) (UniProt P04150); test: qHTS assay for small molecule antagonists of glucocorticoid receptor signaling (AID 588533; active means well fitted inhibition curve with a large enough effect in the signal ratio, with a control signal flat, not every such curve was filed as active; the % refers to the signal ratio;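 further: cells stimulated with 2 nM dexamethasone as agonist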; further: potency means the concentration at half of the fitted maximal effect)
# How it was run: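 Antagonist-mode qHTS: compound titrations added to GRE-bla HeLa cells, then dexamethasone 2 nM final; 18 h, 37 C. CCF4 FRET fluorescence normalized to dexamethasone and DMSO; IC50 from Hill fit.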
# [10] = qHTS assay for small molecule antagonists of peroxisome proliferator-activated receptor delta signaling (AID 588535; active means well fitted inhibition curve with a large enough effect in the signal ratio, with a control signal flat, not every such curve was filed as active; the % refers to the signal ratio;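 on max response: cells co-treated with a PPAR-delta agonist as stimulator during compound exposure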); details: HEK293T PPARd-UAS-bla, beta-lactamase FRET ratio, 18 h; 460 nm channel
# How it was run: (§1)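 Compounds tested in titration on PPAR-delta-UAS-bla HEK293T cells grown in charcoal/dextran-stripped serum (2%); beta-lactamase activity read via CCF4 emission at 460 and 530 nm.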
# [11] = target: Peroxisome proliferator-activated receptor delta (Homo sapiens) (UniProt Q03181); test: as above
# How it was run: as §1
# [12] = qHTS assay for small molecule agonists of the antioxidant response element (ARE) signaling pathway (AID 651741; active means well fitted activation curve with a large enough effect in the signal ratio; the % refers to the signal ratio; further: potency means the concentration at half of the fitted maximal effect)
# How it was run: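 Beta-lactamase reporter expression driven by the antioxidant response element in HepG2 cells was detected by fluorescence with LiveBLAzer B/G FRET substrate (2 h, room temperature) following 16 h compound treatment at 37 C.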
# [13] = qHTS assay for cell viability of HEK293 cells (AID 743288); details: ATP luminescence (CellTiter-Glo), 18 h; max response: stronger effect = lower value; further: nearly all actives have a fitted effect of over 50% in size; further: potency means the concentration at half of the fitted maximal effect
# How it was run: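 Quantitative high-throughput screen: compounds were pinned onto parental HEK293 cells (2,000 per well) after a minimum 5 h settling at 37 C, incubated 18 h at 37 C, and intracellular ATP measured by luciferase luminescence.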
# [14] = Cell Viability - LYMP2-014 (AID 983); further: nearly all actives have a fitted effect of over 50% in size
# How it was run: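 2500 cells/well, 5 hr 37 C; cpd 24 hr 37 C, complete medium; CellTiter-Glo 30 min RT, luminescence; ATP loss = toxicity; AC50 via Hill eqn; tetraoctylammonium bromide positive control.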
# [15] = target: Peroxisome proliferator-activated receptor gamma (Homo sapiens) (UniProt P37231); test: qHTS assay for small molecule antagonists of peroxisome proliferator-activated receptor gamma signaling (AID 588537; active means well fitted inhibition curve with a large enough effect in the signal ratio, with a control signal flat, not every such curve was filed as active; the % refers to the signal ratio;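 further: reporter cells co-stimulated with 50 nM rosiglitazone agonist during compound treatment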)
# How it was run: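 HEK293 cells, PPAR-gamma-UAS-bla, 3000/well. Pre-incubation 6-6.5 h, 37 C. Compound titration with rosiglitazone 50 nM final, 16 h. CCF4 dye, 2 h RT, dual-emission fluorescence.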
# [16] = Cell Viability - LYMP1-002 - Assay at 24 hr (AID 993); further: potency means the concentration at half of the fitted maximal effect
# How it was run: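 CellTiter-Glo luminescence (intracellular ATP) after 24 h compound exposure, 37 C, in LYMP1-002 human lymphoblastoid cells; decreased ATP taken as cytotoxicity. AC50 from standard Hill fit of concentration-response curves.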
# [17] = qHTS assay for small molecule activators of the nuclear factor-kappa B (NF-kB) signaling pathway (AID 651749; active means well fitted activation curve with a large enough effect in the signal ratio; the % refers to the signal ratio); details: NF-kB-bla ME-180 cells, beta-lactamase FRET ratio, 16 h; stronger effect = higher value
# How it was run: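 Beta-lactamase reporter expression, controlled by NF-kB response elements in ME-180 cells, was quantified fluorometrically via FRET disruption; cells at 2,000/well had been incubated with 23 nL test compound for 16 hr.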
# [18] = target: Phospholipid hydroperoxide glutathione peroxidase GPX4 (Homo sapiens) (UniProt P36969); test: Primary qHTS Assay for Inhibitors of Recombinant Selenoprotein Glutathione Peroxidase 4 (GPX4) (AID 1845192); further: potency means the concentration at half of the fitted maximal effect; nearly all actives have a fitted effect of over 65% in size
# How it was run: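 qHTS, GR-coupled: GPX4 200 nM + cpd 30 min RT → GSH 1 mM, NADPH 0.5 mM, GR 100 nM → CHP 0.5 mM start; fluor 340/450 at t0 and t15 min; no-enzyme wells as control.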
# [19] = qHTS assay to identify small molecules that stimulate interleukin-8 (IL-8) secretion (AID 651758; active means well fitted activation curve with a large enough effect in the signal ratio; the % refers to the signal ratio; further: potency means the concentration at half of the fitted maximal effect)
# How it was run: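 Quantitative HTS in THP-1 monocytic cells at 2000 cells per well, with 16 hrs compound incubation at 37 C. IL-8 in the medium was then quantified by HTRF immunoassay, read after 1-3 hrs at room temperature.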
# [20] = qHTS profiling for inhibitors of Plasmodium falciparum proliferation (AID 504749); further: nearly all actives have a fitted effect of over 60% in size; details: P. falciparum in erythrocytes, SYBR Green DNA, 72 h, at 28.7 µM (top of the series)
# How it was run: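 Fluorescence of SYBR Green-bound parasite DNA, read at 485/535 nm, served as the growth measure. Infected erythrocytes were cultured with compound 72 h; artemisinin (0.29 uM) and DMSO wells defined the normalization range.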
# Chain of Peroxisome proliferator-activated receptor gamma (Homo sapiens) (P37231 whole entry, looked up): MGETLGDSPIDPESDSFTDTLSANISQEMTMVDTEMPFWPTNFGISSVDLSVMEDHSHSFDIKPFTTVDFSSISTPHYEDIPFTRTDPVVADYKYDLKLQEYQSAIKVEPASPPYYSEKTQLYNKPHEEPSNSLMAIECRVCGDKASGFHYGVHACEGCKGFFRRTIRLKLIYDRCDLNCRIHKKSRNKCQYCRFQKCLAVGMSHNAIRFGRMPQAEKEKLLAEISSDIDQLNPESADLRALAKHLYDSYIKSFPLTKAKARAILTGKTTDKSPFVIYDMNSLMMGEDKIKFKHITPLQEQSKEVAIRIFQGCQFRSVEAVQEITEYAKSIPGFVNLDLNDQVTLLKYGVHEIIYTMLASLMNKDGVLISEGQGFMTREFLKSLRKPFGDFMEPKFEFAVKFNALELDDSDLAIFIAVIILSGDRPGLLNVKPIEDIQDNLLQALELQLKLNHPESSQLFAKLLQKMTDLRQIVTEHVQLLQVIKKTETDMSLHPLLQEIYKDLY
# Chain of Glucocorticoid receptor (Homo sapiens) (P04150 whole entry, looked up): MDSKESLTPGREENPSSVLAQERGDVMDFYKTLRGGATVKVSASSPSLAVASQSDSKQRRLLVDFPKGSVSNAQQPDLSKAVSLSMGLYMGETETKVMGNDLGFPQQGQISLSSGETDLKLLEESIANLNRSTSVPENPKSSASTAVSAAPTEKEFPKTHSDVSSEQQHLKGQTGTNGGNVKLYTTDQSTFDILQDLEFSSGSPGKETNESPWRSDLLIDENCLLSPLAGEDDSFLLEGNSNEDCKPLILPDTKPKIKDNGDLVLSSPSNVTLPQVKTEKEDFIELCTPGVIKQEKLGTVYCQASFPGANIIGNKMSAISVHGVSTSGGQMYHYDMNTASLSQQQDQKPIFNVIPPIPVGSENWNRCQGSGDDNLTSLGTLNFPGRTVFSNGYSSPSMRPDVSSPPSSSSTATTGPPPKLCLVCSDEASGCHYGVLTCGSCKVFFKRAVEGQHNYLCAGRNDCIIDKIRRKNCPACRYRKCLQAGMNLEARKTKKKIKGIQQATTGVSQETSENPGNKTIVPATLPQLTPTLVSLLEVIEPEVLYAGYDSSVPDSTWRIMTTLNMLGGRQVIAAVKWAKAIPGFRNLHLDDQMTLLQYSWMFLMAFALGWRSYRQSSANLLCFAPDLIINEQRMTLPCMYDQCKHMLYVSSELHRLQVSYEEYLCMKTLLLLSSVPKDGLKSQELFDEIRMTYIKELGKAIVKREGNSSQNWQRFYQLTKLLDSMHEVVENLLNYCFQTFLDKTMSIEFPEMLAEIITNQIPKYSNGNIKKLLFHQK
# Chain of Peroxisome proliferator-activated receptor delta (Homo sapiens) (Q03181 whole entry, looked up): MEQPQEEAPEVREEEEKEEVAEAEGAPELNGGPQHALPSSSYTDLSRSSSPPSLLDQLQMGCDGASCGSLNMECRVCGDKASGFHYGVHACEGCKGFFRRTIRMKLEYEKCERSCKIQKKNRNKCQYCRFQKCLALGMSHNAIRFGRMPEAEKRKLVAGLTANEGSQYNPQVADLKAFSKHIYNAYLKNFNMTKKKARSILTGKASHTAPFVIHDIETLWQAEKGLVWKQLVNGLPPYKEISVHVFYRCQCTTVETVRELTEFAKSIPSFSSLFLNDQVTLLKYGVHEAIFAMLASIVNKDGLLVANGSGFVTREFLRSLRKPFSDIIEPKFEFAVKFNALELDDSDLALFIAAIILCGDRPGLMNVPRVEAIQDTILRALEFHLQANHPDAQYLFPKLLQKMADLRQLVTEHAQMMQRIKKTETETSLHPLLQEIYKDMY
# Chain of Bile acid receptor (Homo sapiens) (Q96RI1 whole entry, looked up): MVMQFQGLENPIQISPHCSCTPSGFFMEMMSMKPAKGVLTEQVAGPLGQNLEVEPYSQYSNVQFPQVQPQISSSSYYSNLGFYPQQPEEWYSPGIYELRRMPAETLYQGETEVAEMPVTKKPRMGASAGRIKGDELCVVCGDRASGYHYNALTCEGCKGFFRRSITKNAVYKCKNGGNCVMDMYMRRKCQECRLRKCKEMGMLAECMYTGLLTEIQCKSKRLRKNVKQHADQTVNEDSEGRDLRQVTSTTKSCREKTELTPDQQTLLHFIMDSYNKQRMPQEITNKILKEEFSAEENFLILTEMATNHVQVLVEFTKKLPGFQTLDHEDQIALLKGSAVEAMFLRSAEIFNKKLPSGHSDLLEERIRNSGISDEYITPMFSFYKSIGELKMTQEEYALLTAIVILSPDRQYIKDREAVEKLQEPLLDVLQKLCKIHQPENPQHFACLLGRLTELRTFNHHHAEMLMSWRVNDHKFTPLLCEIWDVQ
# Chain of Glutathione peroxidase 1 (Homo sapiens) (P07203 whole entry, looked up): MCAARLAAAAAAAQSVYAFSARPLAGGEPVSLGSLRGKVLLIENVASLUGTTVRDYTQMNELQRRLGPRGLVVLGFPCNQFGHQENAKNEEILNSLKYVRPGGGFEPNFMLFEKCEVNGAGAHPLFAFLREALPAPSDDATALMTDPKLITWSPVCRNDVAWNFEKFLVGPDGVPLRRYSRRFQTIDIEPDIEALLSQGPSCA
# Chain of Phospholipid hydroperoxide glutathione peroxidase GPX4 (Homo sapiens) (P36969 whole entry, looked up): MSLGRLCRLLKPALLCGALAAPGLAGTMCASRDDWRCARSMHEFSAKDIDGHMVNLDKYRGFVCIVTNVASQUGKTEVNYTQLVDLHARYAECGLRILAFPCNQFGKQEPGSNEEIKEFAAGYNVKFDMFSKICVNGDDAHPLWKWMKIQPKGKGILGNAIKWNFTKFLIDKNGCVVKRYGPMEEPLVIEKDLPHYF
structure (smiles),measurement,setting,value
COc1cc([C@@H]2c3cc4c(cc3[C@@H](O[C@@H]3O[C@@H]5CO[C@@H](C)O[C@H]5[C@H](O)[C@H]3O)[C@H]3COC(=O)[C@H]23)OCO4)cc(OC)c1OP(=O)(O)O,Potency,[1],inactive
COC(=O)c1ccc(C)cc1,Potency,[2],> 92 µM (inactive)
same,outcome,[3],inactive
same,Potency,[4],inactive
same,Potency,[5],inactive
same,Potency,[6],inactive
same,Potency,[7],inactive
same,outcome,[8],inactive
same,Potency,[9],inactive
same,max response,[10],-3.36% and -19.7%
same,Potency,[11],inactive
same,Potency,[12],inactive
same,max response,[13],4.41% (inactive) and -4.05% (inactive)
CCNC(=O)[C@H]1CCCN1C(=O)[C@H](CCCN=C(N)N)NC(=O)[C@H](CC(C)C)NC(=O)[C@H](CC(C)C)NC(=O)[C@@H](Cc1ccc(O)cc1)NC(=O)[C@H](CO)NC(=O)[C@@H](Cc1c[nH]c2ccccc12)NC(=O)[C@H](Cc1cnc[nH]1)NC(=O)[C@@H]1CCC(=O)N1 ([pGlu]H[dW]S[dY]LLR[dP]-NHEt),Potency,[1],inactive
CC(=O)OC/C=C(\C)CCC=C(C)C,Potency,[2],> 92 µM (inactive)
same,Potency,[5],inactive
same,Potency,[14],inactive
same,Potency,[9],inactive
same,max response,[10],-10.2% and 0.451%
same,Potency,[11],inactive
same,outcome,[15],inactive
same,max response,[13],-10.3% (inactive) and 5.2% (inactive)
Cc1c(N=C=O)cccc1N=C=O,Potency,[2],> 92 µM (inactive)
same,Potency,[5],inactive
same,Potency,[6],inactive
same,Potency,[16],inactive
same,Potency,[9],inactive
same,outcome,[15],inactive
same,Potency,[12],inactive
same,activation,[17],-0.751% (inactive) and -0.0469% (inactive)
CCCCCCCCO,Potency,[2],> 92 µM (inactive)
same,Potency,[4],inactive
same,Potency,[6],inactive
same,Potency,[16],inactive
same,Potency,[9],inactive
same,max response,[10],-13.8% and 47.8%
same,Potency,[11],inactive
same,outcome,[15],inactive
same,Potency,[12],inactive
CO[C@H]1/C=C\O[C@@]2(C)Oc3c(C)c(O)c4c(O)c(c(/C=N/N5CCN(C6CCCC6)CC5)c(O)c4c3C2=O)NC(=O)/C(C)=C\C=C/[C@H](C)[C@H](O)[C@@H](C)[C@@H](O)[C@@H](C)[C@H](OC(C)=O)[C@@H]1C,Potency,[18],10 µM (active)
Cc1cc2nc3c(=O)[nH]c(=O)nc-3n(C[C@@H](O)[C@@H](O)[C@@H](O)COP(=O)(O)O)c2cc1C,Potency,[18],2.55 µM (active)
CCO[Si](CCCN)(OCC)OCC,outcome,[3],inactive
same,Potency,[7],inactive
same,Potency,[16],inactive
same,outcome,[8],inactive
same,Potency,[9],inactive
same,max response,[10],6.45% and -7.95%
same,Potency,[11],inactive
same,outcome,[15],inactive
same,Potency,[12],inactive
same,activation,[17],-0.737% (inactive) and -1.24% (inactive)
CC1(C)CC(N=C=O)CC(C)(CN=C=O)C1 (configuration not stated),outcome,[3],inactive
same,Potency,[5],inactive
same,Potency,[6],inactive
same,Potency,[14],inactive
same,outcome,[8],inactive
same,outcome,[15],inactive
same,Potency,[12],inactive
same,activation,[17],-0.293% (inactive) and -0.0815% (inactive)
same,max response,[13],-4.37% (inactive) and 1.94% (inactive)
CCC(C)c1ccccc1O (configuration not stated),outcome,[3],inactive
same,Potency,[4],inactive
same,Potency,[5],inactive
same,Potency,[7],inactive
same,Potency,[16],inactive
same,Potency,[9],inactive
same,max response,[10],-8.1% and -17.6%
same,Potency,[11],inactive
same,outcome,[15],inactive
same,activation,[17],0.327% (inactive) and -0.174% (inactive) and -0.563% (inactive)
same,max response,[13],12.6% (inactive) and 1.15% (inactive) and -2.8% (inactive)
Nc1ccc(S(=O)(=O)O)cc1,outcome,[3],inactive
same,Potency,[4],inactive
same,Potency,[6],inactive
same,Potency,[16],inactive
same,outcome,[8],inactive
same,Potency,[12],inactive
same,activation,[17],-0.239% (inactive) and 0.0399% (inactive)
Cc1ccc([N+](=O)[O-])cc1N,Potency,[6],inactive
same,outcome,[8],inactive
same,max response,[10],18.4% and -6.91%
same,Potency,[11],inactive
same,outcome,[15],inactive
Nc1ccc(Cl)cc1Cl,Potency,[7],inactive
same,Potency,[16],inactive
same,outcome,[8],inactive
same,Potency,[9],inactive
same,max response,[10],65.7% and 18%
same,Potency,[11],inactive
same,outcome,[15],inactive
same,activation,[17],0.288% (inactive) and 1.41% (inactive)
NC1=NC(S)C2N=CN=C2N1 (configuration not stated),Potency,[5],12.6 µM (active)
same,Potency,[6],10 µM (active)
same,Potency,[7],10 µM (active)
same,Potency,[16],10 µM (active)
same,Potency,[9],7.08 µM (active)
same,Potency,[12],33.5 µM (active)
same,activation,[17],0.298% (inactive)
same,Potency,[19],66.8 µM (active)
same,Potency,[13],2.82 µM (active)
same,"activity, negative = inhibition",[20]; parasite line A,3.76% (inactive)
same,"activity, negative = inhibition",[20]; parasite line B,-5.29% (inactive)
CCCCC(CC)CN (configuration not stated),Potency,[5],inactive
same,Potency,[14],inactive
same,Potency,[9],inactive
same,max response,[10],-11.9% and 2.89%
same,Potency,[11],inactive
same,outcome,[15],inactive
same,Potency,[12],inactive
same,activation,[17],-0.627% (inactive) and -0.116% (inactive)
same,Potency,[19],75 µM (active) and inactive
COC(=O)CCCCC(=O)OC,Potency,[4],inactive
same,Potency,[14],inactive
same,Potency,[7],inactive
same,Potency,[16],inactive
same,outcome,[8],inactive
same,Potency,[9],inactive
same,max response,[10],25.3% and -0.778%
same,Potency,[11],inactive
same,outcome,[15],inactive
same,Potency,[19],inactive
c1ccc2c(c1)c1cccc3ccc4cccc2c4c31,outcome,[3],inactive
same,Potency,[6],inactive
same,outcome,[8],inactive
same,Potency,[9],inactive
same,max response,[10],25.2% and 42.4%
same,Potency,[11],inactive
same,activation,[17],2.08% (inactive) and 3.95% (inactive)
O=C(O)CC(C(=O)O)C(CC(=O)O)C(=O)O (configuration not stated),Potency,[4],inactive
same,Potency,[5],inactive
same,outcome,[8],inactive
same,Potency,[9],inactive
same,max response,[10],5.81%
same,Potency,[11],inactive
same,outcome,[15],inactive
same,Potency,[12],inactive
same,activation,[17],-0.643% (inactive) and 0.457% (inactive)
same,Potency,[19],inactive
same,max response,[13],-0.385% (inactive) and -19.1% (inactive)
O=C(/C=C/c1ccc(O)c(O)c1)O[C@@H](C(=O)O)[C@@H](OC(=O)/C=C/c1ccc(O)c(O)c1)C(=O)O,Potency,[4],inactive
same,Potency,[5],inactive
same,outcome,[8],inactive
same,Potency,[9],inactive
same,max response,[10],24.1%
same,Potency,[11],inactive
same,Potency,[12],inactive
same,max response,[13],-0.791% (inactive)
